Assay results: PubChem BioAssay
Activity calls are given as the source filed them. Unless noted, how the calls were made is not given here.

Columns and labels:
[1] = HepG2 liver cancer cell viability effects, profiling panel, resazurin fluorescence, 24 h, PK04 Diversity Set (AID 1172); conditions: higher = more signal
[2] = basal S. cerevisiae growth modulation, no modifier, primary screen, OD600, strain BY4716, 24 h, basal condition (AID 1173); conditions: OD600, 24 h, higher = more signal, called active from +8 up or from −8 down
[3] = MM1S myeloma cell viability, profiling panel, resazurin fluorescence, basal, 24 h, PK04 Diversity Set (AID 1174); conditions: higher = more signal, called active from +8 up or from −8 down;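 further: MM1S multiple myeloma cell line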
[4] = molecular target: Dihydroorotate dehydrogenase (quinone), mitochondrial (Plasmodium falciparum (isolate 3D7)) (UniProt Q08210); test: PfDHODH enzyme inhibitors, primary screen, biochemical, C-terminal His tag, absorbance 600 nm (AID 1175); conditions: DCIP absorbance 600 nm, higher = more signal, called active from +8 up or from −8 down;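 further: recombinant parasite enzyme with a five histidine tag at its C terminus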
[5] = P. aeruginosa biofilm formation inhibitors, primary screen, strain PAO1, LB-PBS medium, absorbance 600 nm (AID 1176); conditions: P. aeruginosa PAO1 growth/biofilm, A600, 12 h; higher = more signal
[6] = S. cerevisiae RM11-1a growth modifiers, primary screen, strain RM11-1a, OD600, basal, 24 h (AID 1177); conditions: OD600, 24 h, higher = more signal, called active from +8 up or from −8 down;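 further: cultures grown under basal conditions with no added stressor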
[7] = E. coli acrAB mutant growth effects, primary screen, E. coli filamentation inducers, strain DRC39, OD650, 24 h (AID 1178); conditions: higher = more signal, called active from +8 up or from −8 down;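 further: growth measured as culture turbidity by optical density at 650 nm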
[8] = E. coli acrAB mutant growth effects, primary screen, E. coli filamentation inducers, strain DRC39, OD650, 48 h (AID 1179);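 further: screen aims at cell division blockers that make cells filament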; conditions: E. coli DRC39 delta-acrAB growth, higher = more signal, called active from +8 up or from −8 down
[9] = RPMI8226 myeloma cell viability, profiling panel, resazurin fluorescence, basal, 24 h, PK04 Diversity Set (AID 1180); conditions: higher = more signal;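 further: RPMI8826 multiple myeloma cell line at 5000 cells per well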
[10] = molecular target: E3 ubiquitin-protein ligase XIAP (Homo sapiens) (UniProt P98170); test: XIAP binders, primary screen, biophysical, small-molecule microarray, fluorescence 635 nm (AID 1181); conditions: small-molecule microarray binding, higher = more signal;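 further: score merges 667 nm emission and signal to noise over triplicate slides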
[11] = test system: XIP peptide (Xip251-270) binding; test: small-molecule binders of XIP peptide, primary screen, biochemical, small-molecule microarray, fluorescence 635/667 nm, 0.1 µg/mL protein (AID 1182); conditions: fluorescent protein binding, 635 nm, higher = more signal, called active from +8 up or from −8 down
XIP peptide (Xip251-270) = test: small-molecule binders of XIP peptide, primary screen, biochemical, small-molecule microarray, fluorescence 635/667 nm, 0.5 µg/mL protein (AID 1183); conditions: small-molecule microarray binding, fluorescence 635 nm; higher = more signal
[12] = Plasmodium falciparum growth inhibition, primary screen, strain 3D7, DAPI fluorescence, 100 nL (AID 1184);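 further: parasites grown inside human red blood cells in medium with human serum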; conditions: P. falciparum 3D7 growth, 3 d, higher = more signal
[13] = molecular target: Homeobox protein Hox-A13 (Mus musculus) (UniProt Q62424); test: inhibitors of HoxA13-DNA binding, primary screen, biochemical, fluorescence polarization, labeled oligonucleotide (AID 1185); conditions: 15 min, higher = more signal, called active from +8 up or from −8 down
[14] = inhibitors of hydroxyurea-induced Chk1 phosphorylation, primary screen, imaging, HeLa, phospho-Chk1 antibody, percent positive cells (AID 1186); conditions: hydroxyurea-induced phospho-Chk1 immunofluorescence imaging, higher = more signal
[15] = inhibitors of hydroxyurea-induced Chk1 phosphorylation, primary screen, imaging, HeLa, phospho-Chk1 nuclear intensity (AID 1187); conditions: hydroxyurea-induced phospho-Chk1 immunofluorescence imaging, higher = more signal

Sequence of Homeobox protein Hox-A13 (Mus musculus) (Q62424 whole entry, looked up): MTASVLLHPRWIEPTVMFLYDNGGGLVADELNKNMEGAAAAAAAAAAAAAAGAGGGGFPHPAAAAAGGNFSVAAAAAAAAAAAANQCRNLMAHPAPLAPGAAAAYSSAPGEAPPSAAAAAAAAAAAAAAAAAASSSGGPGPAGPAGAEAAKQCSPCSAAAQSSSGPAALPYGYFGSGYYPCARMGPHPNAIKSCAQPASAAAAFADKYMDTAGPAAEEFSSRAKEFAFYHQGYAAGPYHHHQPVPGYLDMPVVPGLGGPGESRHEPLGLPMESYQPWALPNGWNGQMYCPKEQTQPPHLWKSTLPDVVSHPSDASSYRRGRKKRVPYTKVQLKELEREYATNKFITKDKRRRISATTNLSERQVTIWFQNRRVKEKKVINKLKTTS
Sequence of E3 ubiquitin-protein ligase XIAP (Homo sapiens) (P98170 whole entry, looked up): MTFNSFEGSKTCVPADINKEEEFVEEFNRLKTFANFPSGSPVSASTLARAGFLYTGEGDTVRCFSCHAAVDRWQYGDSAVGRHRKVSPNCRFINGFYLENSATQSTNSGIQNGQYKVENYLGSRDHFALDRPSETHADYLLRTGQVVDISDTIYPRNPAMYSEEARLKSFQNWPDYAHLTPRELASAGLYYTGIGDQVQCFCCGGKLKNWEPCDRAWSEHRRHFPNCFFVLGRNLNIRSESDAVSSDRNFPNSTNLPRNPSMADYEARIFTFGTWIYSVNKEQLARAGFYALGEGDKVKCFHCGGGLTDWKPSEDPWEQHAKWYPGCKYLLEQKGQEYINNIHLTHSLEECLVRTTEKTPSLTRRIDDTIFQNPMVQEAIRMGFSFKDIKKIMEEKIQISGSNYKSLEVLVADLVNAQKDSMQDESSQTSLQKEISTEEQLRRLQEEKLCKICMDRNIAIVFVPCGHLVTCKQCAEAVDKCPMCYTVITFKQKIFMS
Sequence of Dihydroorotate dehydrogenase (quinone), mitochondrial (Plasmodium falciparum (isolate 3D7)) (Q08210 whole entry, looked up): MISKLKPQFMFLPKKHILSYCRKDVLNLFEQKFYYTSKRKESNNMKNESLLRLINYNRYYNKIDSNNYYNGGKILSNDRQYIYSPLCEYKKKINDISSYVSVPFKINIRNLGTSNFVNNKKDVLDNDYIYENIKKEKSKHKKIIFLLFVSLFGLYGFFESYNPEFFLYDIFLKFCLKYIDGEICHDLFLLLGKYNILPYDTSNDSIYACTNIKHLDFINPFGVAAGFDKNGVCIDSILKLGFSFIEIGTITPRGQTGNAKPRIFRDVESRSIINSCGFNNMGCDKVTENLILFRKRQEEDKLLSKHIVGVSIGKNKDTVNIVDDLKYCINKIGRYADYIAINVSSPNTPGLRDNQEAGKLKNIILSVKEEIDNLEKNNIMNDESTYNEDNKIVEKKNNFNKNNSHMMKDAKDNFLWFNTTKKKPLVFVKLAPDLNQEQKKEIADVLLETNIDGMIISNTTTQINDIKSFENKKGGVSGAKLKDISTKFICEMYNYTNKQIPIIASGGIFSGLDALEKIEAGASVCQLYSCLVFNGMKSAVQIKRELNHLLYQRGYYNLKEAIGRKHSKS

Structure (SMILES)	z-score [1]	z-score [2]	z-score [3]	composite z-score [4]	z-score [5]	z-score [6]	z-score [7]	z-score [8]	z-score [9]	composite z-score [10]	composite z-score [11]	composite z-score (XIP peptide (Xip251-270))	z-score [12]	z-score [13]	z-score [14]	z-score [15]
O=C1[C@H]2C=C(I)[C@H](C[C@@H]2c2ccccc2)[C@@]12CO2	-0.488	-11.5 (active)	-0.886 (inactive)	-0.376 (inactive)	0.236 (inactive)	-2.23 (inactive)	-0.791 (inactive)	-1.24 (inactive)	-0.603	-0.223	-0.432 (inactive)	-0.321	1.46	-1.96 (inactive)	-0.428 (inactive)	-0.0968 (inactive)
O=C1O[C@@H](c2ccccc2)[C@@H](c2ccccc2)N2[C@@H](c3ccc(OCCO)cc3)[C@]3(C(=O)Nc4ccc(C#CC5(O)CCCCCC5)cc43)[C@@H](C(=O)O)[C@H]12	-0.253	-0.431 (inactive)	1.12 (inactive)	-2.17 (inactive)	1.27 (inactive)	3.11 (inactive)	0.876 (inactive)	1.06 (inactive)	-0.121	-0.148	2.23 (inactive)	0.688	-0.0628	-6.03 (inactive)	-0.167 (inactive)	0.0604 (inactive)
C=C(CCCC)/C(=C/C[C@@H](OC(C)=O)c1ccc(CO)o1)c1cnc2ccccc2c1	-1.53	-0.293 (inactive)	-0.291 (inactive)	-6.85 (inactive)	0.0022 (inactive)	0.324 (inactive)	-1.1 (inactive)	-0.856 (inactive)	-0.521	0.1	0.714 (inactive)	0.811	-1.38	-4.99 (inactive)	0.196 (inactive)	-0.109 (inactive)
C=CC[C@@]1(C(=O)OC)N=C(c2ccc(OCCCO)cc2)O[C@@H]1c1ccccc1N=[N+]=[N-]	-0.0361	-1.28 (inactive)	-0.768 (inactive)	1.09 (inactive)	-0.043 (inactive)	1.72 (inactive)	0.906 (inactive)	-1.05 (inactive)	-0.937	0.0142	0.741 (inactive)	0.852	-2.27	-3.81 (inactive)	-0.312 (inactive)	0.0948 (inactive)
COCCOC(=O)N1C(=O)[C@@]2(c3cc(C#CCC(C(=O)OC)C(=O)OC)ccc31)[C@H](c1ccc(O)cc1)N1[C@H](c3ccccc3)[C@H](c3ccccc3)OC(=O)[C@H]1[C@@H]2C(=O)Nc1nc2ccccc2s1	0.623	-0.146 (inactive)	-1.05 (inactive)	-1 (inactive)	0.321 (inactive)	0.559 (inactive)	-0.709 (inactive)	-0.961 (inactive)	-0.157	-0.138	1.49 (inactive)	0.853	-1.43	-2.2 (inactive)	0.03 (inactive)	0.0087 (inactive)
C=C(CCCC)/C(=C/C[C@H](OC(=O)c1ccncc1)c1ccc(OCCO)cc1)c1cnc2ccccc2c1	1.08	-1.28 (inactive)	-0.0114 (inactive)	-2.89 (inactive)	0.391 (inactive)	0.51 (inactive)	0.709 (inactive)	0.258 (inactive)	1.04	-0.122	1.51 (inactive)	0.754	-2.94	-2.83 (inactive)	-0.658 (inactive)	-0.869 (inactive)
N#Cc1ccc(C(O)C2C=CC3C(=O)NC(=O)C3N2Nc2ccc(Cl)cc2Cl)cc1 (centres undefined)	-1.53	-14.4 (active)	-1.43 (inactive)	-0.173 (inactive)	1.26 (inactive)	-0.633 (inactive)	-0.48 (inactive)	-0.413 (inactive)	-1.35	0.0856	1.42 (inactive)	0.0653	0.684	-5.63 (inactive)	0.731 (inactive)	0.688 (inactive)
CC=CC(O)C1C=CC2C(=O)NC(=O)C2N1Nc1ccc(Cl)cc1Cl (centres undefined)	-1.2	-11.4 (active)	-1.53 (inactive)	0.733 (inactive)	0.723 (inactive)	1.52 (inactive)	-0.427 (inactive)	-0.356 (inactive)	-1.68	-0.113	-0.223 (inactive)	-0.186	0.179	-3.78 (inactive)	1.3 (inactive)	1.22 (inactive)
COc1ccccc1CN1C(=O)c2ccccc2[C@](Cc2ccccc2I)(C(=O)NCC(C)C)[C@@H]1c1ccc(CO)cc1	0.52	-0.441 (inactive)	0.916 (inactive)	0.133 (inactive)	0.251 (inactive)	-0.337 (inactive)	1.05 (inactive)	1.29 (inactive)	1.11	-0.02	0.935 (inactive)	0.932	-0.409	-3.82 (inactive)	-0.287 (inactive)	-0.208 (inactive)
CC(C)(C)N1CC=CC23O[C@@H]4C=CCOC(=O)[C@@H]4[C@H]2C(=O)N(CCO)[C@@H]3C1=O (some centres undefined)	-0.237	0.377 (inactive)	-0.0504 (inactive)	-0.0529 (inactive)	-0.994 (inactive)	0.0505 (inactive)	0.0531 (inactive)	-0.147 (inactive)	-0.167	-0.0969	0.218 (inactive)	0.57	0.885	-3.33 (inactive)	0.121 (inactive)	-0.307 (inactive)
C=CCOC(=O)[C@@H]1[C@H]2C(=O)O[C@H](c3ccccc3)[C@H](c3ccccc3)N2[C@H](c2ccc(OCCOC(=O)[C@H]3C[C@H]4C(=O)NCC(=O)N4[C@H]3c3cccc(OCCO)c3)cc2)[C@@]12C(=O)Nc1ccc(I)cc12	-0.155	1.87 (inactive)	-0.0681 (inactive)	0.131 (inactive)	3.08 (inactive)	1.08 (inactive)	0.0109 (inactive)	0.312 (inactive)	-1.09	-0.117	0.604 (inactive)	0.794	-1.9	0.337 (inactive)	-0.856 (inactive)	-1.2 (inactive)
COc1ccc([Si](C)(C)[C@@H]2[C@@H](CC(=O)N3Cc4ccccc4C[C@H]3CO)O[C@]3(C(=O)N(Cc4ccc(N5CCOC5=O)cc4)c4ccccc43)[C@H]2C)cc1	-0.231	-0.678 (inactive)	-1.49 (inactive)	-0.836 (inactive)	1.18 (inactive)	0.455 (inactive)	0.868 (inactive)	0.465 (inactive)	-0.504	0.0049	2.28 (inactive)	0.83	-1.82	-1.43 (inactive)	-0.262 (inactive)	-0.106 (inactive)
CCOc1cc(C(O)C2C=CC3C(=O)N(c4ccccc4)C(=O)C3N2Nc2ccccc2F)ccc1O (centres undefined)	-1.42	-3.57 (inactive)	-0.454 (inactive)	0.717 (inactive)	0.931 (inactive)	1.78 (inactive)	-0.223 (inactive)	-0.541 (inactive)	-0.318	-0.273	1.11 (inactive)	-0.213	-0.0969	-3.71 (inactive)	-0.379 (inactive)	-0.304 (inactive)
C=C(CCCC)/C(=C/C[C@H](OC(=O)c1ccncc1)c1cccc(OCCO)c1)c1cnc2ccccc2c1	-0.0769	0.527 (inactive)	-0.737 (inactive)	-2.67 (inactive)	0.236 (inactive)	-0.364 (inactive)	-0.566 (inactive)	-0.635 (inactive)	-0.82	0.291	0.867 (inactive)	0.654	-2.97	-3.75 (inactive)	0.218 (inactive)	0.367 (inactive)
